Compounds with a hit are over-represented: about 12% of the library has one in this group of screens.
SARS PLP yeast: inhibitors of SARS-CoV papain-like protease in yeast; actives 0.19% (n = 330,000); AID 485353; S. cerevisiae expressing SARS-CoV PLpro, growth rescue; Potency, µM (highest dose often 32.9 µM), most hits filed as activators; note: nearly all actives have a fitted effect of over 55% in size
NS1 inh: inhibitors of influenza NS1 protein function. Potency, µM (series often up to 46.1 µM). AID 2326. actives 0.4% (n = 270,000); note: actives are rising curves; nearly all actives have a fitted effect of over 50% in size
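Compounds were scored for reversing the slow growth caused by influenza A NS1 in S. cerevisiae, measured by optical density at 600 nm. Assay medium contained 2% galactose at pH 6.0; NS1-free yeast of the same strain were the positive control.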
CHX counter: counter-screen hit for Shiga toxin inhibitors, cycloheximide. cell reporter, cycloheximide protein synthesis inhibition counterscreen. max response, %. actives 12% (n = 300,000). AID 2314; in the data active = max response mostly above about 13%, no sharp cut-off; inactive = mostly below about 14%; note: read at 38.3 µM for the half of the compounds with a filed dose
Shiga toxin inh: blocks Shiga toxin action in Vero cells | Vero cells, Shiga toxin protein synthesis inhibition reporter | actives 9.2% (n = 290,000) | inhibition, % at 38.7 µM | AID 2315; in the data active = inhibition mostly above about 28%, no sharp cut-off; inactive = mostly below about 43%
Of the large screens only hits and unclear results are named; the others gave an inactive call. Unless noted, calls come from the whole dose curve.

COc1cc(NC(=O)C2CCC(CNS(=O)(=O)c3csc(C(N)=O)c3)CC2)cc(OC)c1 (centres undefined)	none
COc1cc(/C=N/Nc2ccccc2)ccc1OC(=O)c1cccs1	CHX counter 35
Cn1nnnc1SCC(=O)NCc1cccs1	none
O=C(Nc1cc(Cl)ccc1N1CCOCC1)c1ccc2c(c1)OCCO2	none
O=C(N/N=C/c1ccncc1)c1cccc(N/N=C/c2ccncc2)c1	none (no result: NS1 inh)
O=C(NC1CCCCC1)N1CCCC(c2nc(-c3cccs3)no2)C1 (centres undefined)	none
O=S(=O)(c1ccccc1)N1CN2CN(C1)CN(S(=O)(=O)c1ccccc1)C2	none (no result: SARS PLP yeast, CHX counter, Shiga toxin inh)
S=C1NC2(CCCCC2)NN1c1ccccc1	none (no result: NS1 inh)
Cc1cccc(Nc2nnc(SCc3cn4ccsc4n3)s2)c1	CHX counter 20.4
CC(=O)Nc1cccc(/C(C)=N/NC(=O)c2ccc(O)cc2)c1	CHX counter 31 (no result: NS1 inh)
Cn1c(O)c(N=NC(=O)CNC(=O)c2ccco2)c2ccccc21	none
CCc1ccccc1NC(=O)COc1ccc2c(c1)OCO2	CHX counter 14.8, Shiga toxin inh 46.9 (no result: NS1 inh)
Cc1cc(NC(=O)C(C)(C)C)no1	none
CCN(CC)CCN(C(=O)c1ccccc1OC)c1nc2ccc(F)cc2s1	CHX counter 20 (no result: NS1 inh)
CN(CC1CCCN(CCc2ccccc2F)C1)C(=O)c1ccoc1 (centres undefined)	none
O=C(CSc1nc(-c2ccccc2)cs1)NCCN1C(=O)CSC1=O	CHX counter 30 (no result: NS1 inh)
O=C(c1ccccn1)N1CCCC(N2CCN(c3cccc(C(F)(F)F)c3)CC2)C1 (centres undefined)	CHX counter 19.9, Shiga toxin inh 41.3
CC(C)c1cc(C(N)=O)c(NC(=O)c2cccc(COc3ccc(Cl)cc3)c2)s1	CHX counter 70.0, Shiga toxin inh 199.7
Cc1ccc(N(C(=O)Cn2nnc(-c3ccc(F)cc3)n2)C(CC(C)C)C(=O)NCC2CCCO2)cc1 (centres undefined)	none
Cc1ccc([N+](=O)[O-])c(OCc2ncc(Cl)n2C)c1	CHX counter 39, Shiga toxin inh 72
CC(/C=N/NC(=O)c1ccncc1)=C\c1ccc(C(C)C)cc1	CHX counter 52, Shiga toxin inh 128
c1ccc(-n2ncc3c(NCc4ccccn4)ncnc32)cc1	CHX counter 30, Shiga toxin inh 74
COc1ccc(-n2nc(C(=O)NCC(=O)N3CCN(c4ccccc4)CC3)c3ccccc3c2=O)cc1OC	CHX counter 22, Shiga toxin inh 43
COc1ccc(C2Nc3ccccc3NC3=C2C(=O)CC(C)(C)C3)cc1OC (centres undefined)	none
CN(C(=O)c1cc(-c2ccc3c(c2)OCO3)on1)c1ccccc1	CHX counter 34, Shiga toxin inh 95
CCN(CC)Cc1c(O)ccc2occ(C(=O)c3ccc(OC)cc3)c12	CHX counter 15
CCN(CC)C(=O)C(=O)Nc1ccc(OCc2ccccc2)cc1	CHX counter 14
CCOC(=O)C1(CC2CCCCO2)CCN(Cc2nc3ccccc3[nH]2)CC1 (centres undefined)	none
O=C(Nc1cccc(Cl)c1)Nc1ccc(Br)cc1F	CHX counter 19, Shiga toxin inh 67
CSc1ccccc1OCc1cc(C(=O)NC(C)CCn2cccn2)no1 (centres undefined)	none
Cc1ccc(CSCC(=O)NCCc2ccccc2)cc1	CHX counter 17.7 (no result: NS1 inh)
C=C(C)[C@@H]1CC=C(CN2CCC(CCOC)(C(=O)OCC)CC2)CC1	none
C=CCN(c1ccccc1OC)S(=O)(=O)c1cccc(C(=O)OCC(=O)N2CC(C)OC(C)C2)c1 (centres undefined)	none (no result: NS1 inh, CHX counter, Shiga toxin inh)
O=C(/C=C/c1ccc([N+](=O)[O-])s1)N1CCCCC1	CHX counter 24 (no result: NS1 inh)
CC(C)NCC(O)COc1ccc(Br)cc1 (centres undefined)	none
COC(CN(C(=O)CCl)C(C(=O)NC1CCCCC1)c1ccc(C)cc1)OC (centres undefined)	none
COc1ccc(CC(=O)NNC(=O)c2cccs2)cc1	none
O=S(=O)(c1ccc2c(c1)CCCN2)N1CCCC1	none (no result: NS1 inh, CHX counter, Shiga toxin inh)
COC(=O)[C@@]12OC[C@]34[C@H]([C@@H](O)[C@@H]1O)[C@@]1(C)C(=O)C(O[C@@H]5OC(CO)[C@@H](O)[C@@H](O)[C@@H]5O)=C[C@@H](C)[C@@H]1C[C@H]3OC(=O)[C@H](OC(=O)/C=C(\C)C(C)(C)OC(C)=O)[C@@H]24 (some centres undefined)	none (no result: NS1 inh, CHX counter, Shiga toxin inh)
O=C(NCCc1ccccc1)c1ccc([N+](=O)[O-])cc1	none
Cc1cc(NC(=O)COc2ccc(F)c(Cl)c2)no1	none
O=C(Cn1nnc2ccccc21)c1ccc(Cl)cc1	CHX counter 41, Shiga toxin inh 54
COCc1cc(=O)n2[nH]c(-c3cccc(Br)c3)cc2n1	CHX counter 27
CCCCNC(=O)CN(C1CCCCC1)S(C)(=O)=O	NS1 inh inconclusive
Cc1cc(C)nc(NC(=O)/C=C/c2ccccc2Cl)n1	CHX counter 44.7, Shiga toxin inh 70.2
O=C(COc1ccc(S(=O)(=O)NC2CCCCC2)cc1)N1CCN(c2cccc(Cl)c2)CC1	NS1 inh inconclusive
CC(C)CN(C(=O)c1cccc(Cl)c1)c1c(N)n(Cc2ccccc2)c(=O)[nH]c1=O	none (no result: NS1 inh, CHX counter, Shiga toxin inh)
C(#CC12CC3CC(CC(C3)C1)C2)CN1CCOCC1	none (no result: NS1 inh)
O=C(CSc1ncnc2c1sc1ccccc12)Nc1ccc(Br)cc1	none
CN(C)CCNC(=O)C(=O)NCC1OCCN1S(=O)(=O)c1ccc2c(c1)OCCO2 (centres undefined)	none
Cc1ccc(OCC(=O)Nc2cccc3ccccc23)c([N+](=O)[O-])n1	none (no result: NS1 inh, CHX counter, Shiga toxin inh)
COc1ccc(-c2nc3n(c2C)CCC3)cc1	CHX counter 26.9, Shiga toxin inh 70.6
Cn1nccc1C(=O)N/N=C/c1cccnc1	CHX counter 33, Shiga toxin inh 59
CCOC(=O)c1c(C)oc2c1c1c(c3ccccc32)OCN(Cc2cccnc2)C1	CHX counter 77.0, Shiga toxin inh 130.7
Cc1nnc(NC(=O)c2ccc3ccccc3c2)s1	CHX counter 31.4, Shiga toxin inh 74.5
Fc1ccc(/C=N/NC(=S)Nc2ccc(Cl)cc2)cc1F	CHX counter 22
CCOC(=O)C1Oc2ccccc2C(c2ccc(C)cc2)=C1C(=O)OC (centres undefined)	CHX counter 18.9 (no result: NS1 inh)
CS(=O)(=O)c1ccccc1C(=O)Nc1cc2c(cc1C(=O)O)OCCCO2	none
O=C(NCCN1C(=O)S/C(=C\c2cccs2)C1=O)c1ccc(=O)[nH]c1	none
O=c1[nH]c(COc2ccc(Br)cc2Cl)nc2ccccc12	CHX counter 37, Shiga toxin inh 104
C/C(=C\c1ccccc1)C(=O)NC1CCSC1=O (centres undefined)	CHX counter 18
CC(C)c1ccc(NC(=O)NN2CCOCC2)cc1	CHX counter 42.6, Shiga toxin inh 138.2 (no result: NS1 inh)
O=C(CSc1nc2ccccc2o1)Nc1nccs1	CHX counter 27.7 (no result: NS1 inh)
O/N=C/c1ccc(OCc2ccccc2F)c(Cl)c1	CHX counter 52, Shiga toxin inh 53
COc1cc(C2SCCCCCCCCCCSC(c3ccc(O)c(OC)c3)SCCCCCCCCCCS2)ccc1O (centres undefined)	none (no result: SARS PLP yeast, CHX counter, Shiga toxin inh)

Screening results: PubChem, National Center for Advancing Translational Sciences (NCATS)
